Source: the supplement of paper PMC12350171
Structures can show the parent of a compound that is named as a salt.

Key:
Details in all cases: 20 µM
[1] = test system: Salmonella enterica typhimurium; test: growth AUC normalised to DMSO control (fraction of control); higher = less growth inhibition, active = hit call of the paper
Summary of the method: (§1)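 Hemin and NAD were added to the medium for Haemophilus parainfluenzae. All pathogens, after two anaerobic passages, were inoculated at a starting OD578 of 0.01 into pre-reduced mGAM plates with 20 μM compound and 1% DMSO under breathable seals, and OD578 was read hourly for 24 h in three biological replicates. AUC of each growth curve was obtained with the trapezoidal rule up to the exponential-to-stationary transition and normalised to DMSO controls from the same plate.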

Shigella flexneri = test: as above
Summary of the method: as §1

Vibrio cholerae = test: as above
Summary of the method: as §1

[2] = test system: Yersinia pseudotuberculosis; test: as above
Summary of the method: as §1

P. vulgatus RND KO = test: growth AUC normalised to DMSO control (median) (fraction of control); higher = less growth inhibition, active = hit call of the paper
Summary of the method: (§2)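 After two overnight anaerobic passages, strains were inoculated at OD578 0.01 into mGAM in 96-well plates containing approved-drug library compounds at 20 μM and 1% DMSO. Growth was followed by reading OD578 hourly for 24 h within an anaerobic incubator. Area under the curve, taken by the trapezoidal rule up to the start of stationary phase, was normalised to same-plate vehicle wells, and the median of three biological replicates is listed.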

P. vulgatus WT = test: as above
Summary of the method: as §2

[3] = test system: S. enterica typhimurium WT; test: as above
Summary of the method: as §2

[4] = test system: S. enterica typhimurium tolC KO; test: as above
Summary of the method: as §2

Measured: growth AUC normalised to DMSO control
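Wherever growth AUC normalised to DMSO control (median) is given: active when median AUC fell below 0.1.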

CC1c2cccc(O)c2C(O)=C2C(=O)C3(O)C(O)=C(C(N)=O)C(=O)C(N(C)C)C3C(O)C21 (centres undefined) [Doxycycline hydrochloride]
active: [1] 0.00452 | Shigella flexneri 0.00494 | Vibrio cholerae 0.018 | [2] 0.0395 | P. vulgatus RND KO 0.012 | P. vulgatus WT 0.00631 | [3] 0.00375 | [4] 0.00276

CN1C(=O)OC(C)(C)C1=O [Trimethadione]
inactive: [1] 0.996 | Shigella flexneri 0.943 | Vibrio cholerae 0.982 | [2] 0.992 | P. vulgatus RND KO 0.971 | P. vulgatus WT 0.977 | [3] 0.999 | [4] 1

Nc1ccc(S(N)(=O)=O)cc1 [Sulfanilamide]
inactive: [1] 1.03 | Shigella flexneri 1.04 | Vibrio cholerae 1.05 | [2] 1.01 | P. vulgatus RND KO 1.03 | P. vulgatus WT 1.06 | [3] 0.993 | [4] 1

CCCNC(C)C(=O)Nc1c(C)csc1C(=O)OC (centres undefined) [Articaine hydrochloride]
inactive: [1] 0.949 | Shigella flexneri 1.03 | Vibrio cholerae 1.08 | [2] 1.03 | P. vulgatus RND KO 1.04 | P. vulgatus WT 1.06 | [3] 1.01 | [4] 0.997

CC(C)(C)NCC(O)COc1cccc2c1CCC(=O)N2 (centres undefined) [Carteolol hydrochloride]
inactive: [1] 1 | Shigella flexneri 0.985 | Vibrio cholerae 0.993 | [2] 1 | P. vulgatus RND KO 0.945 | P. vulgatus WT 0.968 | [3] 0.998 | [4] 0.991

COc1ccc2c3c1O[C@H]1C[C@@H](O)C=C[C@@]31CCN(C)C2 [Galanthamine hydrobromide]
inactive: [1] 0.995 | Shigella flexneri 0.95 | Vibrio cholerae 0.986 | [2] 1.02 | P. vulgatus RND KO 0.998 | P. vulgatus WT 1 | [3] 1 | [4] 0.995

O=C(c1ccc(F)cc1)C1CCN(CCn2c(=O)[nH]c3ccccc3c2=O)CC1 [Ketanserin tartrate hydrate]
inactive: [1] 1.01 | Shigella flexneri 1.03 | Vibrio cholerae 0.894 | [2] 1 | P. vulgatus RND KO 1.03 | P. vulgatus WT 1.05 | [3] 1.02 | [4] 0.997

CN(c1nccc(=O)[nH]1)C1CCN(c2nc3ccccc3n2Cc2ccc(F)cc2)CC1 [Mizolastine]
inactive: [1] 1.02 | Shigella flexneri 1.04 | Vibrio cholerae 1.02 | [2] 1.01 | P. vulgatus RND KO 0.929 | P. vulgatus WT 0.921 | [3] 1.01 | [4] 0.906

Nc1nc(NC2CC2)c2ncn([C@H]3C=C[C@@H](CO)C3)c2n1 [Abacavir sulfate]
inactive: [1] 1.01 | Shigella flexneri 0.989 | Vibrio cholerae 0.989 | [2] 0.971 | P. vulgatus RND KO 0.989 | P. vulgatus WT 1.01 | [3] 1.01 | [4] 1

O=C(Nc1ccc([N+](=O)[O-])cc1Cl)c1cc(Cl)ccc1O [Niclosamide]
inactive: [1] 0.995 | Shigella flexneri 0.983 | [3] 0.992
active: Vibrio cholerae 0.0756 | [2] 0.843 | P. vulgatus RND KO 0.0144 | P. vulgatus WT 0.0167 | [4] 0.00688

Oc1ncnc2[nH]ncc12 [Allopurinol]
inactive: [1] 0.996 | Shigella flexneri 1.03 | Vibrio cholerae 1.02 | [2] 1 | P. vulgatus RND KO 1.03 | P. vulgatus WT 1.04 | [3] 0.999 | [4] 0.99

Nc1ccc(/N=N/c2ccccc2)c(N)n1 [Phenazopyridine hydrochloride]
inactive: [1] 0.969 | Shigella flexneri 0.922 | Vibrio cholerae 0.927 | [2] 0.958 | P. vulgatus RND KO 1.03 | P. vulgatus WT 1.03 | [3] 0.989 | [4] 0.988

CCC1NC(=O)c2cc(S(N)(=O)=O)c(Cl)cc2N1 (centres undefined) [Quinethazone]
inactive: [1] 1.01 | Shigella flexneri 1.03 | Vibrio cholerae 1.05 | [2] 1.01 | P. vulgatus RND KO 1.06 | P. vulgatus WT 1.12 | [3] 1.01 | [4] 1.01

COc1cc(C(=O)OCCCN2CCCN(CCCOC(=O)c3cc(OC)c(OC)c(OC)c3)CC2)cc(OC)c1OC [Dilazep dihydrochloride]
inactive: [1] 1 | Shigella flexneri 1.03 | Vibrio cholerae 1.01 | [2] 0.989 | P. vulgatus RND KO 0.993 | P. vulgatus WT 0.989 | [3] 1 | [4] 0.978

Nc1ccc(S(=O)(=O)Nc2ccccn2)cc1 [Sulfapyridine]
inactive: [1] 0.986 | Shigella flexneri 0.95 | Vibrio cholerae 0.984 | [2] 0.994 | P. vulgatus RND KO 1.01 | P. vulgatus WT 1 | [3] 0.998 | [4] 1

CN(C)CCOC(C)(c1ccccc1)c1ccccn1 (centres undefined) [Doxylamine succinate]
inactive: [1] 0.982 | Shigella flexneri 1.01 | Vibrio cholerae 1 | [2] 0.996 | P. vulgatus RND KO 0.981 | P. vulgatus WT 0.993 | [3] 0.986 | [4] 0.999

NC(=O)c1ncn([C@@H]2O[C@H](CO)[C@@H](O)[C@H]2O)n1 [Ribavirin]
inactive: [1] 0.995 | Shigella flexneri 0.949 | Vibrio cholerae 0.983 | [2] 0.952 | P. vulgatus RND KO 0.987 | P. vulgatus WT 1 | [3] 0.98 | [4] 0.988

CC(C)NCC(O)c1cc(O)cc(O)c1 (centres undefined) [Metaproterenol sulfate]
inactive: [1] 0.995 | Shigella flexneri 0.967 | Vibrio cholerae 0.998 | [2] 0.988 | P. vulgatus RND KO 0.986 | P. vulgatus WT 1 | [3] 1.01 | [4] 0.997

Cc1ccc(S(=O)(=O)NC(=O)NN2CC3CCCC3C2)cc1 (centres undefined) [Gliclazide]
inactive: [1] 1.02 | Shigella flexneri 1.04 | Vibrio cholerae 1.02 | [2] 0.987 | P. vulgatus RND KO 0.999 | P. vulgatus WT 1.02 | [3] 1 | [4] 1.01

OCc1cc(C(O)CNCCCCCCOCCCCc2ccccc2)ccc1O (centres undefined) [Salmeterol]
inactive: [1] 0.997 | Shigella flexneri 0.995 | Vibrio cholerae 1 | [2] 0.959 | P. vulgatus RND KO 0.977 | P. vulgatus WT 0.962 | [3] 0.995 | [4] 0.946

CC(=O)[C@H]1CC[C@H]2[C@@H]3C[C@H](C)C4=CC(=O)CC[C@]4(C)[C@H]3[C@@H](O)C[C@]12C [Medrysone]
inactive: [1] 0.994 | Shigella flexneri 0.962 | Vibrio cholerae 0.974 | [2] 0.991 | P. vulgatus RND KO 0.997 | P. vulgatus WT 1.02 | [3] 1.01 | [4] 0.976

C(=C\c1ccccc1)/CN1CCN(C(c2ccccc2)c2ccccc2)CC1 [Cinnarizine]
inactive: [1] 0.986 | Shigella flexneri 0.925 | Vibrio cholerae 0.895 | [2] 0.976 | P. vulgatus RND KO 1.01 | P. vulgatus WT 1 | [3] 0.997 | [4] 0.965

CCCCOC(=O)c1ccc(N)cc1 [Butamben]
inactive: [1] 0.994 | Shigella flexneri 0.995 | Vibrio cholerae 0.989 | [2] 0.937 | P. vulgatus RND KO 1.03 | P. vulgatus WT 1.03 | [3] 0.998 | [4] 1.01

Clc1ccccc1CN1CCc2sccc2C1 [Ticlopidine hydrochloride]
inactive: [1] 0.975 | Shigella flexneri 0.988 | Vibrio cholerae 0.947 | [2] 1.01 | P. vulgatus RND KO 0.986 | P. vulgatus WT 0.997 | [3] 0.967 | [4] 0.973

CC(=O)N[C@@H](CC(C)C)C(=O)O [N-Acetyl-L-leucine]
inactive: [1] 1.04 | Shigella flexneri 1.01 | Vibrio cholerae 1.03 | [2] 1 | P. vulgatus RND KO 0.99 | P. vulgatus WT 0.997 | [3] 0.999 | [4] 0.996

CCN[C@H]1CN(CCCOC)S(=O)(=O)c2sc(S(N)(=O)=O)cc21 [Brinzolamide]
inactive: [1] 0.965 | Shigella flexneri 0.952 | Vibrio cholerae 0.965 | [2] 0.989 | P. vulgatus RND KO 0.986 | P. vulgatus WT 0.973 | [3] 0.995 | [4] 1

c1ccc2c(c1)CCCC2C1=NCCN1 (centres undefined) [Tetrahydrozoline hydrochloride]
inactive: [1] 0.981 | Shigella flexneri 0.981 | Vibrio cholerae 0.991 | [2] 0.996 | P. vulgatus RND KO 0.997 | P. vulgatus WT 1 | [3] 0.996 | [4] 1

CN[C@H]1CC[C@@H](c2ccc(Cl)c(Cl)c2)c2ccccc21 [Sertraline]
inactive: [1] 0.992 | Shigella flexneri 0.978 | Vibrio cholerae 0.928 | [2] 1.01 | P. vulgatus RND KO 0.998 | P. vulgatus WT 1.02 | [3] 0.999 | [4] 0.945
